Measurements from publication PMC4336329 (PLoS ONE, 2015).
Hit rate of the full screen: of about 310,000 compounds, about 14,000 (4.5%) showed an effect of 50% or more. The effect is printed as a negative number. The list comes from a sample in which strong results are over-represented; it also holds similar structures and randomly drawn compounds.

target: human ether-à-go-go-related gene (hERG) potassium channel (human, UniProt Q12809); experiment: primary screen, population patch clamp on CHO cells stably expressing hERG; higher = less effect of the substance
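Further: peak tail current of the secondary pulse compared with the same well before compound.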

Chain of human ether-à-go-go-related gene (hERG) potassium channel (Q12809 whole entry, looked up): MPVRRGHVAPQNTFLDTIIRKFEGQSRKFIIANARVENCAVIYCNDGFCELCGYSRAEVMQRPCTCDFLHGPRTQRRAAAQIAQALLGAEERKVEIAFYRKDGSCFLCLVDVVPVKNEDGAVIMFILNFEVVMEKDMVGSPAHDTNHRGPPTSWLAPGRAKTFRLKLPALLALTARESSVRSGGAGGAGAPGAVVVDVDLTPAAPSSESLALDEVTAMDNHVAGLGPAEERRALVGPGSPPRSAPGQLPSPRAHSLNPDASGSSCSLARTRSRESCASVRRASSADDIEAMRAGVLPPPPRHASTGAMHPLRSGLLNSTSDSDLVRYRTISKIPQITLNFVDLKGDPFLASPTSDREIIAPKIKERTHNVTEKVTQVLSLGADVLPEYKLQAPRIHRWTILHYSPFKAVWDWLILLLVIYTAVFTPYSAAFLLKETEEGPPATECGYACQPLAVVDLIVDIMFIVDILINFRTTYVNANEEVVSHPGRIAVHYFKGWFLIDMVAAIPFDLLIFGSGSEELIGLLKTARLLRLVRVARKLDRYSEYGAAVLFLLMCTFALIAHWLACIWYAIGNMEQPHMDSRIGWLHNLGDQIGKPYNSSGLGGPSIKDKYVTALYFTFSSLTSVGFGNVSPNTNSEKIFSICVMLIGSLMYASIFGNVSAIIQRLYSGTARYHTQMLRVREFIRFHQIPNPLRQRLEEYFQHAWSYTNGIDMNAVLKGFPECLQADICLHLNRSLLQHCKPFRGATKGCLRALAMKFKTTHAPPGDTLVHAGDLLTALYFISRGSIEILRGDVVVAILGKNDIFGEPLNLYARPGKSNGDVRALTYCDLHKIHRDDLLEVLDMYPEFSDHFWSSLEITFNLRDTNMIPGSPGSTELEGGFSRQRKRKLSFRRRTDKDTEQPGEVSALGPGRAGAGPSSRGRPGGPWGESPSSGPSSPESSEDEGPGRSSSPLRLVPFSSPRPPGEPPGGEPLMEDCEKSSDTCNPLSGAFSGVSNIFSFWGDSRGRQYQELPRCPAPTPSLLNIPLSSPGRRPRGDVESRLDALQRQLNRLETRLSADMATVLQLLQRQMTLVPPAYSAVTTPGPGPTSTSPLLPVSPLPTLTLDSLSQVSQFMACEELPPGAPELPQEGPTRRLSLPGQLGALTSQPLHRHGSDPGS

SMILES | hERG current change (%, negative = inhibition) at 10uM [%]
CCCc1[nH]n(-c2ccc([N+](=O)[O-])cc2)c(=O)c1C=NCCc1c[nH]c2ccccc12 | 8.42
O=C(Nc1cc([N+](=O)[O-])ccc1F)C1CC1 | -4.7
CN(c1ccc(OCC(=O)N2CCN(C/C=C/c3ccccc3)CC2)cc1)S(=O)(=O)c1cccs1.Cl | -30.6
O=c1[nH]ncn2cccc12 | 24.1
CC(=O)Oc1cc2cccc(OC(C)=O)c(=O)c2c(OC(C)=O)c1OC(C)=O | 1.34
CCOC(=O)C1CCN(Cc2cn[nH]c2-c2ccccc2)CC1.O=C(O)C(=O)O | -9.8
CCN(CC)c1nc2ccccc2n2cnnc12 | -16.4
CCc1ccc(NC(=O)CN(c2ccc(OC)cc2)S(=O)(=O)c2c(C)nn(C)c2C)cc1 | -4.36
CCC(=O)Nc1sc2c(c1C(N)=O)CCN(Cc1ccccc1)C2.Cl | -53.3
C/C(=N\Nc1nc(C(C)(C)C)cs1)c1ccccc1 | 16.4
COc1ccc(CC(=O)N2CCC(Nc3nc4ccccc4n3Cc3ccc(F)cc3)CC2)cc1 | -71.7
COc1ccc(C(=O)Nc2ccccc2)cc1NC(=O)c1cccs1 | -74
COc1ccc(NS(=O)(=O)c2cccc(C(=O)NCC3CCCO3)c2)cc1 (stereo not shown) | -0.415
Cc1ccccc1Nc1nc(N)nc(CN2CCN(C(=O)c3ccccc3)CC2)n1 | -37.9
CC1=C(C(=O)OCc2ccccc2)C(c2ccc(Cl)cc2Cl)NC(=O)N1CCCCCC(=O)O (stereo not shown) | -16.2
C=CCc1c(C)nc(C)nc1N/N=C/c1ccccc1 | -19.2
Cc1ccccc1-n1c(-c2ccco2)nc2ccccc2c1=O | 1.78
O=C(c1ccc(Br)cc1)N1CCC(C(=O)N2CCN(Cc3ccccc3)CC2)CC1 | -60.1
CCCC/C(O)=C1\C(=O)CC(C)(C)CC1=Nc1ccc(N)cc1 | -11.4
O=C(c1cc(-c2ccccc2)nc2ccccc12)N1CCN(c2ccccn2)CC1 | -27.6
COc1ccc(-c2[nH]ncc2CNC(C)CCn2cccn2)cc1F (stereo not shown) | -2.23
COc1ccc(C(=O)C2CCCN(Cc3cnc(N4CCOCC4)s3)C2)c(OC)c1 (stereo not shown) | -46.9

SMILES | hERG current change (%, negative = inhibition) at 10uM [%]
Cc1cccc(C)c1OCC(=O)Nc1cccc(S(=O)(=O)N2CCCC2)c1 | 3.77
CN(CCOc1ccccc1)C(=S)Nc1ccc(OC(F)F)cc1 | -55.2
Nc1ccccc1SCC(=O)Nc1ccc2c(c1)OCCO2 | 3.12
O=C(Nc1ccnn1C1CCN(Cc2ccc(Cl)cc2)CC1)C1CCCC1 | -63.6
COC(=O)[C@@H](NC(=O)NCc1ccco1)C(C)C | 2.75
O=C(O)c1ccc(N2C(=O)CC(N3CCC(c4nc5ccccc5[nH]4)CC3)C2=O)cc1 (stereo not shown) | 4.95
Cc1ccc2[nH]c(=O)c(NC(N)=S)nc2c1 | 14
O=C1CC(NS(=O)(=O)c2cccs2)CN1c1cccc(F)c1 (stereo not shown) | -6.29
COc1ccc(-n2c(SCc3nnc(-c4ccccc4)o3)nnc2-c2ccccc2)cc1 | -29.5
O=C(CN1CCN(C(=O)c2cncn2-c2ccccc2)CC1)Nc1ccccc1Cl | -77.3
Cc1ccc2c(c1)C1CN(C)CCC1N2C(=O)COc1ccc(S(=O)(=O)N2CCOCC2)cc1 (stereo not shown) | -15.8
CCOC(=O)c1c(C)oc2ccc(OS(C)(=O)=O)cc12 | 1.04
COc1ccc(-c2cc(C(=O)NCCCN3CCCC3=O)c3ccccc3n2)cc1 | -12
C=CCn1c(SCCN2CCCC2)nc2c([nH]c3ccccc32)c1=O | -71.7
Cc1cc(C)c2oc(=O)cc(CN3CCN(Cc4ccccc4)CC3)c2c1 | -33.2
Cc1ccc2nc(SCC(=O)c3ccccc3)nc(=O)n2c1 | -10.1
COc1ccc(C(c2nnnn2Cc2ccccc2)N2CCN(C(=O)c3ccco3)CC2)cc1OC.Cl (stereo not shown) | -19.9
CCC(=O)c1ccc(OCC(=O)N2CCN(S(=O)(=O)c3ccc(Cl)s3)CC2)cc1 | -4.53
COc1ccc(N2CCN(C(=O)CSc3ccc([N+](=O)[O-])cc3)CC2)cc1 | -68.4
O=C(Nc1ccc(Cl)cc1F)c1cccc2ccccc12 | 12.2
CCOC(=O)CSc1nc2ccccc2c(=O)n1CC | -14.6
CCc1ccc2oc(C(=O)N3CCN(c4ccccc4OC)CC3)cc(=O)c2c1 | -68.7

SMILES | hERG current change (%, negative = inhibition) at 10uM [%]
CCCCOCCCNC(=O)N[C@@H](CCSC)C(=O)OC | 16.3
O=C(c1ccc(Cl)cc1[N+](=O)[O-])N1CCN(c2ccccn2)CC1 | -34
Cc1ccc(NC(=O)c2sc3nc(N4CCOCC4)c4c(c3c2N)CC(C)(C)OC4)cc1 | 5.7
O=C1C=C(NCc2ccc(Cl)cc2)CCC1 | -25.2
O=C(CCc1nc2ccccc2c(=O)[nH]1)N1CCN(S(=O)(=O)c2ccc(F)cc2)CC1 | -27.6
O=C(NCC(c1ccco1)N1CCCC1)c1ccccc1F (stereo not shown) | 3.76
CCCCCC(=O)N1CCN(CCN=CC2=C(O)CC(c3cccs3)CC2=O)CC1 (stereo not shown) | -106
O=C(CCC1N=C2c3ccccc3N=C(SCC(=O)NCC3CCCO3)N2C1=O)NCc1ccc(F)cc1 (stereo not shown) | 2.89
OCC(O)/C=N/Nc1nc2ccccc2s1 (stereo not shown) | 14
COc1cccc(CN2CCN(C(=O)c3cc(-c4ccccn4)nc4ccc(Cl)cc34)CC2)c1 | 17.1
Cc1ccc(CS/C(Nc2ccccc2C)=C(\C#N)C(=O)NCc2ccco2)c(C)c1 | 9.03
Cc1ccc(OCc2cc(C(=O)NCC3COCCO3)no2)cc1C (stereo not shown) | -10
Cc1cc(C(=O)N/N=C/c2ccc(Cl)c([N+](=O)[O-])c2)c(C)n1-c1ccc(F)cc1 | -2.41
O=C(NCC(c1cccnc1)N1CCN(c2ccc(F)cc2)CC1)OCc1ccccc1 (stereo not shown) | -56.8
COc1cc(Cl)c(S(=O)(=O)NCCCn2ccnc2)cc1Cl | 3.34
O=C(NCc1ccc2c(c1)OCO2)c1ccncc1 | -12.6
Cc1nc(N2CCCCCC2)c2ccccc2n1.Cl | -51.5
O=C([O-])c1ccccc1-[n+]1c(-c2ccccc2)cc(-c2ccccc2)cc1-c1ccccc1 | -3.82
COc1ccc2oc(=O)c(C(=O)N3CCN(C(=O)c4ccco4)CC3)cc2c1 | -12.9
Cc1cc(C)c(S(=O)(=O)NCc2ccc3c(c2)OCO3)cc1C | -6.86
